TDP1 cell noCPT = qHTS for Inhibitors of human tyrosyl-DNA phosphodiesterase 1 (TDP1): qHTS in cells in absence of CPT. Potency, µM (doses to about 46.2 µM), for the others: at the highest dose activity change, negative = growth inhibition, actives largely listed as inhibitors. AID 686978, 2013. 420,000 compounds, 15% hits. DT40 Tdp1-/- hTDP1 cells, no CPT, ATP luminescence, 48 h; further: potency means the concentration at half of the fitted maximal effect; on the % scale 0 is the no-effect control and ±100 the full control effect; nearly all actives have a fitted effect of over 55% in size
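No-CPT arm: Tdp1-/-;hTDP1 DT40 cells (400/well) plus compounds, incubated ≥48 hr at 37 °C. Readout CellTiter-Glo luminescence.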
TDP1 block = TDP1 (human) enzyme inhibition. Q9NUW8. recombinant TDP1, AlphaScreen DNA substrate cleavage. Potency, µM (titrated, usually from 130 µM), for the others: top-dose activity change, negative = inhibition, usual class: inhibitors. 350,000 compounds, 0.28% hits; further: potency means the concentration at half of the fitted maximal effect; on the % scale 0 is the no-effect control and ±100 the full control effect; nearly all actives have a fitted effect of over 40% in size
Target sequence (Q9NUW8 whole entry, looked up): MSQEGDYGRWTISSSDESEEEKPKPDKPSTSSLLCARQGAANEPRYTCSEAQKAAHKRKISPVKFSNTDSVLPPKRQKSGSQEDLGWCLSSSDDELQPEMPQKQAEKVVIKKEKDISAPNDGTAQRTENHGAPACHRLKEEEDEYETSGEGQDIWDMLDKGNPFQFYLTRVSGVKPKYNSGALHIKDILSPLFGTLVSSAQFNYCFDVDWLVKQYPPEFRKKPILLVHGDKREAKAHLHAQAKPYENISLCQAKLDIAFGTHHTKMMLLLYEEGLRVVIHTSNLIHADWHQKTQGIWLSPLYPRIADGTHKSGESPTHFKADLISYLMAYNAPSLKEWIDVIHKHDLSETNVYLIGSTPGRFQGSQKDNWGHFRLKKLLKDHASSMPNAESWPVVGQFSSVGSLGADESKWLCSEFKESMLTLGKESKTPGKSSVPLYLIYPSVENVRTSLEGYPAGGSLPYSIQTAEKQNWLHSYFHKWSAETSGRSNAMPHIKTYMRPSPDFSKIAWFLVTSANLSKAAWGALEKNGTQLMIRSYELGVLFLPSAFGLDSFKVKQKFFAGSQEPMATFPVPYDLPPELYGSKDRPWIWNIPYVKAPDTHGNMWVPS
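Steps: enzyme plus compound, 15 min RT; add biotin/phosphotyrosine-FITC oligonucleotide (15 nM final), react 5 min; add donor/acceptor beads (10 ug/ml final), 10 min; read AlphaScreen. Tdp1 at 1 nM final.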
TGFb inhibitor = blocks TGF-b signaling; HepG2 CAGA-GFP TGF-b/SMAD3 reporter, GFP fluorescence, 18 h; TGF-beta stimulated, 500 pg/mL final; Potency, µM (highest dose often 46.1 µM), without a hit: top-dose activity, negative = inhibition, most hits filed as inhibitors; AID 588855; 410,000 compounds, 1.2% hits; further: potency means the concentration at half of the fitted maximal effect; on the % scale 0 is the no-effect control and ±100 the full control effect; nearly all actives have a fitted effect of over 65% in size
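Using HEPG2 CAGA-GFP reporter cells at 1000 cells/well, we pinned test compounds, stimulated with recombinant TGF-beta (500 pg/mL final) and measured total well GFP after 18 h.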
IL1B secr inh = inflammasome signaling inhibition, IL-1 beta readout. activity change, % at 57.5 µM. 360,000 compounds, 4.7% hits. AID 743279. THP-1 LPS/ATP IL-1B secretion, AlphaLISA, 16 h; hits give low values; in the data active means activity change below about -50%; inconclusive means mostly about -30% to -49%; further: on the % scale 0 is the no-effect control and ±100 the full control effect
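THP-1 cells pretreated 1 hr with compounds (up to 57.5 uM final), then stimulated with LPS (250 ng/mL final) plus ATP (1.25 mM final); secreted IL-1B measured by AlphaLISA after 16 hr, decreased signal indicating inhibition.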
HepG2 tox = HepG2 cytotoxicity, counter-screen for TGF-b inhibitors; HepG2 CAGA-GFP viability, ATP luminescence, 18 h; Potency, µM (titrated, usually from 46.1 µM), without a hit: top-dose activity change, negative = cytotoxicity, actives largely listed as cytotoxic; 410,000 compounds, 0.76% hits; AID 588856; further: potency means the concentration at half of the fitted maximal effect
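CellTiter-Glo luminescence gave cytotoxicity after 18 hours at 37 degrees C. The cells were HepG2 CAGA-GFP in 1% FBS DMEM, stimulated with 500 pg/mL TGF-beta after compound addition. %Activity was normalised to no-cell wells (complete cell-killing) and DMSO (no toxicity), and curves were fitted and classified.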
DT40 TDP1 CPT = growth inhibition of DT40 Tdp1-/-;hTDP1 cells with camptothecin (screen for TDP1 inhibitors) | chicken DT40 Tdp1-/-;hTDP1 cells + 20 nM CPT, ATP luminescence, 48 h | Potency, µM (doses to about 46.2 µM), for the others: at the highest dose activity change, negative = growth inhibition, usual class: inhibitors | 420,000 compounds, 12% hits | AID 686979; further: potency means the concentration at half of the fitted maximal effect; on the % scale 0 is the no-effect control and ±100 the full control effect; nearly all actives have a fitted effect of over 55% in size
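Chicken DT40 Tdp1-/- cells stably complemented with human TDP1 were seeded at 400 cells/well in medium containing 20 nM camptothecin, exposed to pin-transferred compounds, and grown at 37 °C for at least 48 hr. Viability was read as ATP luminescence.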
The depositor's hits bear a star; [ ] = dose if it differs, or a comment. An excerpt weighted towards active compounds, which were near 19% of everything screened. Unless noted, the call rests on the fitted dose curve; in most records, active means well fitted curve in the direction sought with a large enough effect; inconclusive means small, poorly fitted or top-dose-only effect, or another doubt; inactive means no such curve, though single readings can be large; an effect the other way counts as inactive or inconclusive.

`CC(C)c1ccc(NC(=O)CSc2nc(=O)n(Cc3cccnc3)c3c2CCC3)cc1` gave TDP1 cell noCPT 26µM*, TDP1 block -5%, TGFb inhibitor 11µM*, HepG2 tox -47% and DT40 TDP1 CPT inconclusive.
CCOc1ccc(NC(=O)CCS(=O)(=O)c2ccc3c(c2)n(C)c(=O)c(=O)n3C)cc1 was read as TDP1 cell noCPT 4%, TDP1 block 0%, HepG2 tox 0% and DT40 TDP1 CPT 16%.
`Cc1ccc2cc(CN(CC3CCCO3)S(=O)(=O)c3cccc4nsnc34)c(=O)[nH]c2c1` (centres undefined) gave TDP1 cell noCPT 18µM*, TDP1 block 0%, TGFb inhibitor -5%, IL1B secr inh 2, HepG2 tox 2% and DT40 TDP1 CPT inconclusive.
Screening Cc1cc(Nc2ccc(C(C)C)cc2)nc(-n2nc(C)cc2C)n1 returned TDP1 cell noCPT 0.82µM*, TDP1 block 14%, TGFb inhibitor inconclusive, HepG2 tox -48% and DT40 TDP1 CPT 0.58µM*.
`CN(Cc1ccccc1)C(c1ccnc2ccccc12)c1nnnn1-c1ccc2c(c1)OCCO2` (centres undefined) gave TDP1 cell noCPT inconclusive, IL1B secr inh -16 and DT40 TDP1 CPT inconclusive.
Screening CS(=O)(=O)C1=NSC2=NC(=O)/C(=C\c3ccc(OC(=O)c4ccco4)cc3)C(=N)N21 returned TDP1 block -21%.
`COc1ccc(Nc2ncnc3c2c(-c2ccccc2)cn3-c2ccc(C)c(Cl)c2)cc1OC` gave TDP1 cell noCPT -12%, TDP1 block 5%, TGFb inhibitor -1%, HepG2 tox 2% and DT40 TDP1 CPT -2%.
Screening O=C(O)CC(CC(=O)O)(C(=O)O)c1ccccc1 returned TDP1 cell noCPT 7%, TGFb inhibitor 1%, IL1B secr inh 14, HepG2 tox 4% and DT40 TDP1 CPT 1%.
For O=C(NC1CCN(C(=O)N2c3ccccc3Sc3ccccc32)CC1)c1ccco1 the results were TDP1 cell noCPT 21µM*, TDP1 block 4%, TGFb inhibitor -23%, IL1B secr inh -8, HepG2 tox -3% and DT40 TDP1 CPT inconclusive.
COc1ccccc1OCc1nc(C#N)c(NCc2ccco2)o1 was read as TDP1 cell noCPT -17%, TDP1 block 2%, TGFb inhibitor -7%, IL1B secr inh inconclusive, HepG2 tox -2% and DT40 TDP1 CPT -8%.
For CCOc1cc(C)cc2oc(=O)cc(-c3ccccc3)c12 the results were TDP1 cell noCPT 21µM*, TDP1 block -6%, TGFb inhibitor inconclusive, IL1B secr inh 32, HepG2 tox -47% and DT40 TDP1 CPT 13µM*.
Screening O=C(/C=C/c1ccco1)NC(=S)Nc1ccc(C(=O)O)cc1 returned TDP1 cell noCPT -13%, TGFb inhibitor 0%, IL1B secr inh -19, HepG2 tox -9% and DT40 TDP1 CPT -24%.
Cc1c(C)c2ccc(OCC(=O)Nc3cccnc3)c(C)c2oc1=O was read as TDP1 cell noCPT 18µM*, TDP1 block -7%, TGFb inhibitor 1%, IL1B secr inh 9, HepG2 tox -7% and DT40 TDP1 CPT inconclusive.
Screening C[C@]12c3[nH]c4ccc(Cl)cc4c3CCN1C(=O)[C@@H](CC(=O)NCc1ccco1)C[C@@H]2C(=O)N1CCOCC1 returned TDP1 cell noCPT 21µM*, TDP1 block 1%[56.1 µM], TGFb inhibitor -29%, IL1B secr inh -3, HepG2 tox -30% and DT40 TDP1 CPT 18µM*.
`COc1cc2c(-c3ccccc3)c(C)oc2cc1/C=N/NC(N)=S` gave TDP1 cell noCPT inconclusive, TGFb inhibitor inconclusive, IL1B secr inh 14, HepG2 tox 6.3µM* and DT40 TDP1 CPT inconclusive.
`C#CCN(C[C@H]1[C@H](OC(=O)NC2CCCC2)[C@H](OC(=O)NC2CCCC2)C[C@@H](C(=O)OC)[C@H]1C(=O)OC)S(=O)(=O)c1ccc(C)cc1` gave TDP1 cell noCPT 16µM*, TGFb inhibitor inconclusive, IL1B secr inh -60*, HepG2 tox -17% and DT40 TDP1 CPT 13µM*.
For Cc1ccc(C)c(NC(=O)C2CCCN(S(=O)(=O)c3cccnc3)C2)c1 (centres undefined) the results were TDP1 cell noCPT -17%, TDP1 block 0%, TGFb inhibitor -4%, IL1B secr inh 48, HepG2 tox -4% and DT40 TDP1 CPT -23%.
For Cc1nc(Sc2ccccc2)c(C#N)cc1-c1ccccc1 the results were TDP1 cell noCPT -12%, TGFb inhibitor 19%, IL1B secr inh -5, HepG2 tox -5% and DT40 TDP1 CPT -28%.
For CSc1ccc(CCNC(=O)C(C)n2nc(C)c3sc4ccccc4c3c2=O)cc1 (centres undefined) the results were TDP1 cell noCPT inconclusive, TDP1 block 3%, HepG2 tox 1% and DT40 TDP1 CPT inconclusive.
`COc1ccccc1OCC(=O)Nc1nc(-c2ccc(S(=O)(=O)N3CCOCC3)cc2)cs1` gave TDP1 cell noCPT 13µM*, TGFb inhibitor -16%, IL1B secr inh 11, HepG2 tox 0% and DT40 TDP1 CPT 21µM*.
CCN(CC)CCNC(=O)c1cc2c(=O)n(C)c3ccccc3c2n1C was read as TDP1 cell noCPT inconclusive, TDP1 block 2%, TGFb inhibitor -9%, IL1B secr inh inconclusive, HepG2 tox -11% and DT40 TDP1 CPT inconclusive.
`CCc1nnc(SCC(=O)Nc2cc(Cl)c(OC)cc2OC)c2cc3oc(C)cc3n12` gave TDP1 cell noCPT inconclusive, TDP1 block 8%, TGFb inhibitor -8%, HepG2 tox -1% and DT40 TDP1 CPT inconclusive.
Cc1[nH]n(-c2ccccc2)c(=O)c1C(=O)Nc1ccccc1 was read as TDP1 cell noCPT 16µM*, TDP1 block 0%, TGFb inhibitor 10%, IL1B secr inh 14, HepG2 tox -35% and DT40 TDP1 CPT 8.2µM*.
